Binding signal data for eight sequences are collected here from article PMC7862700, “An all-to-all approach to the identification of sequence-specific readers for epigenetic DNA modifications on cytosine”.

Test in all cases: DAPPL (digital affinity profiling via proximity ligation, sequencing); 10 mM Tris-HCl pH 7.5, 50 mM NaCl, 1 mM DTT, 4% glycerol, room temperature, 30 min; GST-TFs on glutathione beads, 16-mer random dsDNA library, 0.1% formaldehyde crosslink after washing; high values mean tight binding
Details in all cases: protein: recombinant; tags: N-terminal GST; dsDNA, one strand shown

The target of one assay is T1, FLI1 (Homo sapiens, UniProt Q01543 1-452).
T1 sequence: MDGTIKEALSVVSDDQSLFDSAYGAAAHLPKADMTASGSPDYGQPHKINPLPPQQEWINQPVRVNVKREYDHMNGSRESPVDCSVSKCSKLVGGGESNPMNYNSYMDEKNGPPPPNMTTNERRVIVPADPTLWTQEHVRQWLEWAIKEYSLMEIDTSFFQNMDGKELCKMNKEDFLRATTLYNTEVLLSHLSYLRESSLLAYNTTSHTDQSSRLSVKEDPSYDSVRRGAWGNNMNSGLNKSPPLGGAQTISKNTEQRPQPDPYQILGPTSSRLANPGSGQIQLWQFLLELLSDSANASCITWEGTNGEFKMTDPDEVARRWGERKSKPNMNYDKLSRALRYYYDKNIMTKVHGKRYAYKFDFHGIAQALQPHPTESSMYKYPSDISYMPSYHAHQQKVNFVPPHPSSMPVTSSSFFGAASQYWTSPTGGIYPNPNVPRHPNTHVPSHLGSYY
The method in brief:
(§1)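 GST fusions of human transcription factors were expressed in yeast and captured with glutathione beads. Once given DNA barcodes and pooled alongside a tag-only sample, they were incubated for 30 min at room temperature with 200 nmole of a random double-stranded 16-mer DNA library in Tris/NaCl/DTT/glycerol buffer, then washed, crosslinked (0.1% formaldehyde), proximity-ligated, PCR-amplified and sequenced on an Illumina NextSeq500. The binding signal of each hexamer is its read frequency for a factor divided by its frequency for the tag-only sample.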

Another assay addresses T2, ELK1 (Homo sapiens, UniProt P19419 1-428).
T2 sequence: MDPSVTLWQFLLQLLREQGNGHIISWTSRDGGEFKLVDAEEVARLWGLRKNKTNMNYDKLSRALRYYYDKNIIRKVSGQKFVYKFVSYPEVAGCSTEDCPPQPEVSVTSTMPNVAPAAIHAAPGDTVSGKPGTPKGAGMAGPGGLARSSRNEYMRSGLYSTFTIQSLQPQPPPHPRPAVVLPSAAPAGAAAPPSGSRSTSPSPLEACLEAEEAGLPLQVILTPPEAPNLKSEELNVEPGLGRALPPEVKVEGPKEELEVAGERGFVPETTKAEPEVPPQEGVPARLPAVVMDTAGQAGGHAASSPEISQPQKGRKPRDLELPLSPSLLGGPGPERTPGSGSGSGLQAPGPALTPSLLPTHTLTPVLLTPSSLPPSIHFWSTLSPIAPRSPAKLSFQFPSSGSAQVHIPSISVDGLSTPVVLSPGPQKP
The method in brief: as §1

In a further assay the target is T3, GABPA (Homo sapiens, UniProt Q06546 1-454).
T3 sequence: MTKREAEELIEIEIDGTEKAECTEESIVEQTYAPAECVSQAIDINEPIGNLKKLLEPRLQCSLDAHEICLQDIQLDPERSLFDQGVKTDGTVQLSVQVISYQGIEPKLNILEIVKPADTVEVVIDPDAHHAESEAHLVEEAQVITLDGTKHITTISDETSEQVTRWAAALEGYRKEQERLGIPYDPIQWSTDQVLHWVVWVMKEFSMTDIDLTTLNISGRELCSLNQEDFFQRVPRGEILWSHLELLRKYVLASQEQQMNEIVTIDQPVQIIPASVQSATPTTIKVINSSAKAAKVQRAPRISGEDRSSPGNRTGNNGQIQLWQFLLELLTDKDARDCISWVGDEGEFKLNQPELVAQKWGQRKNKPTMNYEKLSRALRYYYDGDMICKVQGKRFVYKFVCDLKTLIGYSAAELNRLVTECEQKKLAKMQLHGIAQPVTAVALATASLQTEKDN
The method in brief:
as §1

The target of the next assay is T4, ERG (Homo sapiens, UniProt P11308 1-479).
T4 sequence: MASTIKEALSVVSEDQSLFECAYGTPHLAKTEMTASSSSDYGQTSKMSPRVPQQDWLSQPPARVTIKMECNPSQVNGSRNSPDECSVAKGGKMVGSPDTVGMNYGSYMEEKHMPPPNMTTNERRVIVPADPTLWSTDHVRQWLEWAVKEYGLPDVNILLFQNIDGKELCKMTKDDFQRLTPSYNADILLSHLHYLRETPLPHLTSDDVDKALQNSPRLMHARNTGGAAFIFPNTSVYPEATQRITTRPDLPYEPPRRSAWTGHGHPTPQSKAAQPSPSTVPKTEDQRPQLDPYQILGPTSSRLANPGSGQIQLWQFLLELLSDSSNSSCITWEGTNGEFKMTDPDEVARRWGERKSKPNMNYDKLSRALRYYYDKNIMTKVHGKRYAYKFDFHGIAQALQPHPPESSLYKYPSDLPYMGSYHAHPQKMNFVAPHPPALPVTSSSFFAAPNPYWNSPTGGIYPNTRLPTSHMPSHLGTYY
An outline of the steps: as §1

The target in another assay is ELF1 (Homo sapiens, UniProt P32519 1-619). An outline of the steps:
as §1

Another assay deals with T5, EHF (Homo sapiens, UniProt Q9NZC4 1-300).
T5 sequence: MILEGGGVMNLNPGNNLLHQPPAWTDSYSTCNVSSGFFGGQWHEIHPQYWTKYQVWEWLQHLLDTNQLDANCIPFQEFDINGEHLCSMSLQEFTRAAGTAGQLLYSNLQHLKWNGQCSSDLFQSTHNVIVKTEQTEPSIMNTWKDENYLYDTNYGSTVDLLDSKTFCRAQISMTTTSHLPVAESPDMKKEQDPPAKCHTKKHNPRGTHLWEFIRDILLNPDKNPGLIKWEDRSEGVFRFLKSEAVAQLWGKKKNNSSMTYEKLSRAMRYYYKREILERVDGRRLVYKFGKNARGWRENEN
An outline of the steps: as §1

Another assay addresses SPI1 (Homo sapiens, UniProt P17947 1-270). The method in brief: as §1
The target in a further assay is SPIB (Homo sapiens, UniProt Q01892 1-262). The method in brief:
as §1

A further assay addresses T6, ELK3 (Homo sapiens, UniProt P41970 1-407).
T6 sequence: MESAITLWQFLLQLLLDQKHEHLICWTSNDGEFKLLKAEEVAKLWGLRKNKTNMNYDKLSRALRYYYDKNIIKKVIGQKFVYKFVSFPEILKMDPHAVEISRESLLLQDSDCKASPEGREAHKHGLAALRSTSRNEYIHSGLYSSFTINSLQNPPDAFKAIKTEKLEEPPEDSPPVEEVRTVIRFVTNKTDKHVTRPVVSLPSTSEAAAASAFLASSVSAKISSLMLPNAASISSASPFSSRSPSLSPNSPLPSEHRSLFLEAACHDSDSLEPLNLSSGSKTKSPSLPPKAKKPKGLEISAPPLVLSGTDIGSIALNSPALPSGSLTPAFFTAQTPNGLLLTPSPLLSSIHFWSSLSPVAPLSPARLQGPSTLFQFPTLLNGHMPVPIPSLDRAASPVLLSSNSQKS
An outline of the steps: as §1

Sequence of ELF1 (P32519 whole entry): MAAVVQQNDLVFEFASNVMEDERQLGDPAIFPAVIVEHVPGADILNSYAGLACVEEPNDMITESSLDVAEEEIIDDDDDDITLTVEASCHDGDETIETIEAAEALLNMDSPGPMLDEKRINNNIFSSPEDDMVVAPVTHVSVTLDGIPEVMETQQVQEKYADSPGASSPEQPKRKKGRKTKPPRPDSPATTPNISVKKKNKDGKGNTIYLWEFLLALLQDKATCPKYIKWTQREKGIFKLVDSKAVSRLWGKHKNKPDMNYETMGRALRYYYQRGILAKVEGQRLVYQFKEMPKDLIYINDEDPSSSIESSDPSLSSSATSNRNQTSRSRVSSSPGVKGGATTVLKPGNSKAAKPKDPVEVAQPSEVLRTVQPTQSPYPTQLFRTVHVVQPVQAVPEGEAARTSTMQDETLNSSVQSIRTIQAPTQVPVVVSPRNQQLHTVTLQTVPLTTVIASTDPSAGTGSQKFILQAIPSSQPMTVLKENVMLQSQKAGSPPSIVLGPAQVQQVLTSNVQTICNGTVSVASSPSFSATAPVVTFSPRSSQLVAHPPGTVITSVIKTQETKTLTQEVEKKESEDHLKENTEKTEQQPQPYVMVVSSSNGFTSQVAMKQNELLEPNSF
Sequence of SPIB (Q01892 whole entry): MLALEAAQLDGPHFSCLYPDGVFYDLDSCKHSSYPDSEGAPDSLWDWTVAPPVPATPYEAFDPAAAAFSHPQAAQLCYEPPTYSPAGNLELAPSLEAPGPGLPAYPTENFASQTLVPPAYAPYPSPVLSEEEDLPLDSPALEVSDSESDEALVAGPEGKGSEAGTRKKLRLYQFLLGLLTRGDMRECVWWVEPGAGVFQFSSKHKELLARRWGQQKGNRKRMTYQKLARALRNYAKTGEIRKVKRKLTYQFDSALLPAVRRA

With TACCAC, the binding signal was 1.2 fold enrichment (6-mer frequency, TF over GST control) with FLI1; 1.32 fold enrichment (6-mer frequency, TF over GST control) with ELK1; 1.18 fold enrichment (6-mer frequency, TF over GST control) with GABPA; 1.17 fold enrichment (6-mer frequency, TF over GST control) with ERG; 1.32 fold enrichment (6-mer frequency, TF over GST control) with ELF1; 1.23 fold enrichment (6-mer frequency, TF over GST control) in the assay with EHF. For the same sequence, the binding signal in the assay with SPI1 is 1.24 fold enrichment (6-mer frequency, TF over GST control); in the assay with SPIB it was 1.26 fold enrichment (6-mer frequency, TF over GST control); in the assay with ELK3, 1.14 fold enrichment (6-mer frequency, TF over GST control).

Turning to GTAAAT, the binding signal in the assay with FLI1 was 1.02 fold enrichment (6-mer frequency, TF over GST control); with ELK1, 1.09 fold enrichment (6-mer frequency, TF over GST control); with GABPA, 1.21 fold enrichment (6-mer frequency, TF over GST control); with ERG, 1.14 fold enrichment (6-mer frequency, TF over GST control); in the assay with ELF1 it was 1.16 fold enrichment (6-mer frequency, TF over GST control); with EHF, 1.15 fold enrichment (6-mer frequency, TF over GST control). The binding signal in the assay with SPI1 is 1.22 fold enrichment (6-mer frequency, TF over GST control); with SPIB it was 1.18 fold enrichment (6-mer frequency, TF over GST control); with ELK3, 1.16 fold enrichment (6-mer frequency, TF over GST control).

Regarding AAAACC, the binding signal with FLI1 was 1.12 fold enrichment (6-mer frequency, TF over GST control); with ELK1, 1.05 fold enrichment (6-mer frequency, TF over GST control); with GABPA, 1.16 fold enrichment (6-mer frequency, TF over GST control); with ERG, 1.13 fold enrichment (6-mer frequency, TF over GST control); in the assay with ELF1, 1.21 fold enrichment (6-mer frequency, TF over GST control); in the assay with EHF it was 1.18 fold enrichment (6-mer frequency, TF over GST control). The binding signal with SPI1 is 1.27 fold enrichment (6-mer frequency, TF over GST control); with SPIB it was 1.19 fold enrichment (6-mer frequency, TF over GST control); with ELK3, 1.26 fold enrichment (6-mer frequency, TF over GST control).

With CTCCAA, the binding signal in the assay with FLI1 is 1.23 fold enrichment (6-mer frequency, TF over GST control); with ELK1, 1.41 fold enrichment (6-mer frequency, TF over GST control); with GABPA, 1.4 fold enrichment (6-mer frequency, TF over GST control); with ERG it was 1.32 fold enrichment (6-mer frequency, TF over GST control); with ELF1, 1.3 fold enrichment (6-mer frequency, TF over GST control); in the assay with EHF, 1.26 fold enrichment (6-mer frequency, TF over GST control). In addition, the binding signal was 1.29 fold enrichment (6-mer frequency, TF over GST control) with SPI1; 1.31 fold enrichment (6-mer frequency, TF over GST control) in the assay with SPIB; 1.25 fold enrichment (6-mer frequency, TF over GST control) with ELK3.

Regarding TTCTAT, the binding signal is 1.4 fold enrichment (6-mer frequency, TF over GST control) with FLI1; 1.49 fold enrichment (6-mer frequency, TF over GST control) in the assay with ELK1; 1.31 fold enrichment (6-mer frequency, TF over GST control) with GABPA; 1.26 fold enrichment (6-mer frequency, TF over GST control) in the assay with ERG; 1.46 fold enrichment (6-mer frequency, TF over GST control) with ELF1; 1.42 fold enrichment (6-mer frequency, TF over GST control) in the assay with EHF. The binding signal in the assay with SPI1 was 1.36 fold enrichment (6-mer frequency, TF over GST control); with SPIB, 1.41 fold enrichment (6-mer frequency, TF over GST control); with ELK3, 1.35 fold enrichment (6-mer frequency, TF over GST control).

In the case of TCGTCT, the binding signal with FLI1 is 1.52 fold enrichment (6-mer frequency, TF over GST control); with ELK1, 1.34 fold enrichment (6-mer frequency, TF over GST control); with GABPA, 1.43 fold enrichment (6-mer frequency, TF over GST control); with ERG, 1.34 fold enrichment (6-mer frequency, TF over GST control); in the assay with ELF1, 1.4 fold enrichment (6-mer frequency, TF over GST control); in the assay with EHF, 1.38 fold enrichment (6-mer frequency, TF over GST control). Besides, the binding signal was 1.26 fold enrichment (6-mer frequency, TF over GST control) in the assay with SPI1; 1.42 fold enrichment (6-mer frequency, TF over GST control) with SPIB; 1.23 fold enrichment (6-mer frequency, TF over GST control) with ELK3.

Regarding TCTAAG, the binding signal with FLI1 is 1.22 fold enrichment (6-mer frequency, TF over GST control); with ELK1, 1.19 fold enrichment (6-mer frequency, TF over GST control); in the assay with GABPA it was 1.3 fold enrichment (6-mer frequency, TF over GST control); in the assay with ERG, 1.2 fold enrichment (6-mer frequency, TF over GST control); in the assay with ELF1 it was 1.29 fold enrichment (6-mer frequency, TF over GST control); with EHF, 1.28 fold enrichment (6-mer frequency, TF over GST control). The binding signal with SPI1 is 1.17 fold enrichment (6-mer frequency, TF over GST control); with SPIB, 1.28 fold enrichment (6-mer frequency, TF over GST control); in the assay with ELK3 it was 1.22 fold enrichment (6-mer frequency, TF over GST control).

TTTGCG: the binding signal is 1.27 fold enrichment (6-mer frequency, TF over GST control) with FLI1; 1.29 fold enrichment (6-mer frequency, TF over GST control) in the assay with ELK1; 1.26 fold enrichment (6-mer frequency, TF over GST control) with GABPA; 1.14 fold enrichment (6-mer frequency, TF over GST control) in the assay with ERG; 1.27 fold enrichment (6-mer frequency, TF over GST control) with ELF1; 1.19 fold enrichment (6-mer frequency, TF over GST control) with EHF. Also, the binding signal with SPI1 was 1.32 fold enrichment (6-mer frequency, TF over GST control); in the assay with SPIB, 1.19 fold enrichment (6-mer frequency, TF over GST control); with ELK3, 1.11 fold enrichment (6-mer frequency, TF over GST control).
